Experimental data from PubChem BioAssay AID1159580 (chemical genetic matrix, 2015).
In all, about 5,500 compounds went through this assay and about 2,000 (36%) were called active. Another 18% or so got no clear call; they are omitted. No stated cut-off is given here; in the data, active means normalized growth mostly below about 0.91 (no sharp cut-off); inconclusive means no clear call, values can overlap the other calls; inactive means mostly above about 0.92. The list shows a part of the results.

Experiment: chemical genetic growth profiling, strain panel (AID 1159580);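 further: tested at 20 µM; growth read once vehicle control cultures reached saturation at 30 °C; 1 = growth at the plate median or of vehicle wells; lower values mean less growth of the strain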
Settings: S. cerevisiae deletion strains, growth OD

Measured: normalized growth

CC(=O)O[C@H]1C[C@@]2(C)[C@H](c3ccoc3)OC(=O)[C@H]3O[C@]32[C@@]2(C)C1[C@]1(C)C(C[C@H]2OC(C)=O)C(C)(C)[C@H](OC(C)=O)C[C@@H]1OC(C)=O (stereo partly drawn)
active: locus YGL253W, strain hxk2, active compounds read low 0.907
inactive: locus YAL013W, strain DEP1, active compounds read low 0.999 | locus YAL021C, strain ccr4, active compounds read low 1.04 | locus YAL026C, strain drs2, active compounds read low 0.97 | locus YAL030W, strain snc1, active compounds read low 0.997 | locus YBL061C, strain skt5, active compounds read low 0.993 | locus YBR009C, strain hhf1, active compounds read low 1.05 | locus YBR021W, strain FUR4, active compounds read low 1.02 | locus YBR023C, strain chs3, active compounds read low 1 | locus YBR171W, strain sec66, active compounds read low 0.958 | locus YBR229C, strain ROT2, active compounds read low 0.949 | locus YBR231C, strain swc5, active compounds read low 1 | locus YBR279W, strain paf1, active compounds read low 0.998 | locus YCL011C, strain gbp2, active compounds read low 0.998 | locus YCL016C, strain dcc1, active compounds read low 1.05 | locus YCL029C, strain bik1, active compounds read low 0.971 | locus YCL061C, strain MRC1, active compounds read low 1 | locus YCL069W, strain vba3, active compounds read low 0.975 | locus YCR088W, strain abp1, active compounds read low 0.99 | locus YDL005C, strain med2, active compounds read low 0.968 | locus YDL035C, strain GPR1, active compounds read low 0.968 | locus YDL040C, strain nat1, active compounds read low 0.99 | locus YDL074C, strain BRE1, active compounds read low 0.999 | locus YDL101C, strain DUN1, active compounds read low 0.974 | locus YDL134C, strain PPH21, active compounds read low 0.986 | locus YDL185W, strain tfp1, active compounds read low 0.953 | locus YDL192W, strain arf1, active compounds read low 0.992 | locus YDR001C, strain nth1, active compounds read low 0.989 | locus YDR069C, strain doa4, active compounds read low 0.972 | locus YDR101C, strain arx1, active compounds read low 0.946 | locus YDR137W, strain rgp1, active compounds read low 1 | locus YDR159W, strain sac3, active compounds read low 0.918 | locus YDR162C, strain NBP2, active compounds read low 1.01 | locus YDR195W, strain ref2 0.981 | locus YDR297W, strain sur2, active compounds read low 0.982 | locus YDR318W, strain mcm21, active compounds read low 0.973 | locus YDR334W, strain swr1, active compounds read low 0.975 | locus YDR335W, strain msn5, active compounds read low 0.997 | locus YDR388W, active compounds read low 0.983 | locus YDR392W, strain spt3, active compounds read low 1 | locus YDR502C, strain sam2, active compounds read low 0.987 | locus YEL003W, strain gim4, active compounds read low 0.967 | locus YEL037C, strain rad23, active compounds read low 0.989 | locus YEL061C, strain CIN8 (second series), active compounds read low 0.978 | locus YEL061C, strain CIN8, active compounds read low 0.997 | locus YER015W, strain faa2, active compounds read low 0.997 | locus YER016W, strain bim1, active compounds read low 0.98 | locus YER110C, active compounds read low 0.974 | locus YER111C, strain swi4, active compounds read low 0.979 | locus YER155C, strain BEM2 (second series), active compounds read low 1.02 | locus YER155C, strain BEM2, active compounds read low 1.01 | locus YER167W, strain BCK2, active compounds read low 0.981 | locus YFR010W, strain ubp6, active compounds read low 0.955 | locus YGL078C, strain dbp3, active compounds read low 0.972 | locus YGL086W, strain mad1, active compounds read low 0.996 | locus YGL167C, strain pmr1, active compounds read low 0.99 | locus YGL173C, strain kem1, active compounds read low 0.964 | locus YGL227W, strain vid30, active compounds read low 0.983 | locus YGL240W, strain doc1, active compounds read low 0.978 | locus YGL248W, strain PDE1, active compounds read low 0.989 | locus YGR135W, strain pre9, active compounds read low 1 | locus YGR252W, strain gcn5, active compounds read low 0.94 | locus YHR013C, strain ard1, active compounds read low 1.01 | locus YHR027C, strain rpn1, active compounds read low 0.993 | locus YHR030C, strain SLT2, active compounds read low 0.991 | locus YHR079C, strain IRE1 (second series), active compounds read low 0.991 | locus YHR094C, strain hxt1, active compounds read low 0.975 | locus YHR129C, strain ARP1, active compounds read low 0.995 | locus YHR142W, strain chs7, active compounds read low 1 | locus YHR200W, strain rpn10, active compounds read low 0.977 | locus YIL066C, strain RNR3, active compounds read low 0.949 | locus YIL073C, strain SPO22, active compounds read low 0.949 | locus YIL125W, strain kgd1, active compounds read low 0.983 | locus YIR030C, strain dcg1, active compounds read low 0.981 | locus YJL092W, strain hpr5, active compounds read low 0.973 | locus YJL095W, strain BCK1 (second series), active compounds read low 0.977 | locus YJL095W, strain BCK1, active compounds read low 1.02 | locus YJL115W, strain asf1, active compounds read low 0.987 | locus YJL129C, strain trk1, active compounds read low 0.966 | locus YJL134W, strain LCB3, active compounds read low 0.989 | locus YJL154C, strain vps35, active compounds read low 0.996 | locus YJL164C, strain tpk1, active compounds read low 1.02 | locus YJL166W, strain qcr8, active compounds read low 0.976
